High-throughput results as filed in PubChem BioAssay.
An excerpt weighted towards active compounds, which were near 4.5% of everything screened.
GAA850 FXN act: frataxin GAA850 promoter activation | HEK293 lucGAA850 FXN promoter luciferase reporter, 24 h; percent of 10 µM SAHA response | activation, % at 6 µM | 0.56% of 360,000 active;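 active = activation above the average of all compounds screened plus 3 SD, cutoff fixed separately per campaign, cut at about 7.5% in these data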;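 note: 0% = DMSO wells and 100% = 10 µM SAHA wells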
DAX1 inh-1: inhibits human nuclear receptor DAX1; P51843; HEK293 Gal4-DAX1 luciferase reporter, luminescence; inhibition, % at 6.75 µM; 0.99% of 340,000 active; AID 504766;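 active = inhibition above the mean over all tested compounds plus 3 SD, cut at about 4.2% in these data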;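 note: 0% = DAX1-transfected cells with DMSO and 100% = empty-vector control cells with DMSO; inhibition shows as a rise in luminescence from relieved DAX1 repression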
Target sequence (P51843 207-470 limits assumed): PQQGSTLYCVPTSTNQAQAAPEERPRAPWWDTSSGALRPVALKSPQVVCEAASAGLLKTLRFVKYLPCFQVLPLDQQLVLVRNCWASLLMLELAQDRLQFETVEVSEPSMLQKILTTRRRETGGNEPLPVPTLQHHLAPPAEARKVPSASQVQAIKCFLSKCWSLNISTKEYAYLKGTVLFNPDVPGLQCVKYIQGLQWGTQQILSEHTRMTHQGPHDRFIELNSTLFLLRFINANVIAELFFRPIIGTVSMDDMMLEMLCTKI
ssDAF12 agonist: S. stercoralis DAF-12 activation, primary screen | 1% of 370,000 active | activation, % at 6.8 µM | HEK293 ssDAF-12/GRIP1 lit1-tk-luc reporter, luminescence; % of 3 µM dafachronic acid response | AID 652126;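 active = activation above the mean over all tested compounds plus 3 SD, cut at about 0.9% in these data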;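 note: 0% = DMSO-only wells and 100% = 3 µM delta7-dafachronic acid wells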
hcDAF12 agonist: H. contortus DAF-12 activation, primary screen | AID 652067 | activation, % at 6.8 µM | HEK293 hcDAF-12 lit1-tk-luc reporter, luminescence; 0% DMSO, 100% Δ7-dafachronic acid | 1.4% of 370,000 active;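 active = activation above the mean of all tested compounds plus 3 SD, cut at about 5.5% in these data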;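 note: 100% = response to 3 µM Δ7-dafachronic acid high control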
hgDAF-12 ag: hgDAF-12 agonism, primary luciferase screen; HEK293 GAL4-hgDAF12 UAS-luciferase reporter, agonist luminescence; normalized to butyrate control; 1.8% of 370,000 active; activation, % at 6.8 µM;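 active = activation above a cutoff set at the mean of all screened compounds plus 3 SD, cut at about 10% in these data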;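 note: 0% = DMSO wells and 100% = sodium butyrate wells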
DAX1 inh-2: DAX1 (NR0B1) inhibition, primary screen; HEK293T StAR-luciferase reporter, SF-1/DAX-1 repression relief; inhibition, % at 6.8 µM; 1.1% of 370,000 active;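 active = inhibition above the mean over all tested compounds plus 3 SD, cut at about 3.6% in these data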;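 note: 0% = DAX-1 cells with DMSO and 100% = cells lacking DAX-1 with DMSO; higher inhibition means more luminescence from relief of DAX-1 repression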
An asterisk follows results filed as active; . = no result given.

SMILES | GAA850 FXN act | DAX1 inh-1 | ssDAF12 agonist | hcDAF12 agonist | hgDAF-12 ag | DAX1 inh-2
CCCn1c(/N=C/c2ccc3c(c2)OCO3)nc2ccccc21 | 2.8 | 0.5 | -1.6 | -1.2 | -0.2 | 0.0
CCOC(=O)C1=NNC(C(=O)O)C1c1ccccc1 (stereo unspecified) | 1.9 | 0.1 | 0.4 | 6.0* | 10.4* | -0.7
Cc1cc(C(=O)N2CCc3ccccc3C2)n[nH]1 | 1.4 | 0.9 | -0.4 | 2.2 | -0.3 | 0.2
COC(=O)c1cc(NC(=O)c2c(Cl)cnn2C)cc(C(=O)OC)c1 | -0.5 | -1.7 | -1.2 | -2.0 | -0.8 | 0.0
CCOC(=O)NC(=O)c1cn(Nc2ncc(C(F)(F)F)cc2Cl)c(=O)[nH]c1=O | 2.4 | -1.0 | 0.6 | 0.4 | 0.2 | -0.4
COc1ccc(Nc2nc3ccccc3n2C)cc1 | 3.8 | 6.4* | -0.2 | 5.3 | 12.0* | 0.9
O=C(O)c1cc(NC(=O)c2ccc([N+](=O)[O-])cc2)cc(NC(=O)c2ccc([N+](=O)[O-])cc2)c1 | 0.2 | -0.5 | -0.5 | -0.4 | 0.7 | -0.2
O=C(NCCC1=CCCCC1)c1ccc(=O)oc1 | 2.4 | 0.1 | -1.7 | -1.5 | -0.5 | 0.2
COC(=O)[C@]12C[C@H](CC(=O)NCc3cccc4ccccc34)C(=O)N(Cc3ccccc3)C1=C[C@H](C(C)(C)C)O[C@@H]2C | . | . | -0.9 | 0.6 | 0.5 | -1.3
Cc1ccc(C(=O)Nc2cc([N+](=O)[O-])ccc2F)s1 | 1.7 | 5.8* | -1.1 | -1.3 | 0.2 | 0.1
COCCCNC(=O)C[C@H]1C[C@@]2(C(=O)OC)C(=C[C@H](C(C)C)O[C@@H]2C2CC2)N(Cc2cccc3ccccc23)C1=O | . | . | -1.6 | -1.4 | -1.2 | -0.6
CCOC(=O)c1cnc2c(ccc3ccccc32)c1NCCCN(C)C | 2.7 | 8.1* | 0.2 | 2.4 | 13.1* | 1.4
C/C(=N/NC(=O)c1ccco1)c1cccc(NC(=O)c2ccc(C)o2)c1 | 3.9 | 1.5 | -0.5 | 2.4 | 12.6* | 1.0
N#Cc1cccc(OC[C@@H](O)CN2CCC(C(O)(c3ccccc3)c3ccccc3)CC2)c1 | . | . | -1.4 | -1.8 | 0.5 | 0.9
O=C(CSc1ccc(-c2cccc([N+](=O)[O-])c2)nn1)N1CCCC1 | 3.1 | 2.2 | -0.9 | -1.4 | 0.4 | -0.3
CCOC(=O)[C@@]12CCC3=C1N(CCC3)C(=O)[C@H](CC(=O)NCCCN1CCCC1=O)C2 | . | . | -0.6 | -1.0 | 0.8 | -0.6
Cc1cc(NS(=O)(=O)c2ccc(NC(=O)CSc3nnc(-c4ccncc4)n3Cc3ccco3)cc2)nc(C)n1 | . | . | -1.2 | -0.8 | 0.9 | -0.2
NC(=O)C1CCN(C(=O)c2ccc(CS(=O)(=O)c3c(Cl)cccc3Cl)o2)CC1 | -0.2 | 6.9* | -0.9 | -1.3 | 3.5 | 0.1
O=C1COc2ccccc2C(c2nnnn2-c2ccc3ccccc3c2)N1C1CC1 (stereo unspecified) | . | . | -0.2 | -1.6 | 0.9 | -0.9
C(=N\Nc1nc(Nc2ccccc2)nc(N2CCOCC2)n1)/c1c[nH]c2ccccc12 | . | . | 0.0 | 4.1 | -3.3 | -0.2
CCc1cccc(CC)c1NC(=S)NCc1nc2ccccc2[nH]1 | -0.7 | 5.4* | -0.4 | 1.7 | 1.5 | -0.4
CCc1ccc(C(=O)NC2CCCCC2)s1 | 5.3 | 0.7 | 0.8 | 3.1 | 11.2* | 3.2
CCc1nccn1CCC(=O)N1CCc2c([nH]c3ccccc23)C1CC(C)C (stereo unspecified) | 0.5 | 0.8 | 0.1 | 5.6* | 1.8 | -0.2
N#C/C(=C(/O)CSc1ncn[nH]1)c1nc2ccccc2[nH]1 | 4.0 | 0.0 | -0.5 | 6.5* | -0.3 | 0.7
O=C(Nc1ccccc1F)c1ccc2ncsc2c1 | 1.6 | -0.3 | -0.2 | 0.6 | 12.7* | 0.3
O=C(Cn1cc2c(n1)CCCC2)N1CCc2ccccc21 | 0.3 | 4.5* | 0.8 | 1.3 | -4.1 | -0.5
CCC(CO)Nc1ccn2nc(-c3cccs3)cc2n1 (stereo unspecified) | 4.8 | . | -0.4 | 3.6 | 11.2* | 3.9*
O=C1CCCc2c1sc1nc3n(c(=O)c21)CCCCC3 | 3.6 | 1.6 | -0.7 | 1.3 | 10.5* | 1.4
